High-throughput results (PubChem)
Rows were chosen to be rich in hits. Some 8% of all compounds tested hit in one or more screens of this group.
SW480 rerep – induces DNA re-replication in SW480 colon adenocarcinoma cells; SW480 DNA re-replication, Hoechst DNA content imaging, 48 h; Potency, µM (doses to about 46.1 µM), for inactives: top-dose re-replication activation, hits mostly activators; hit rate 1.8% among 340,000; also: % of control where 0% means no effect; nearly all actives have a fitted effect of over 55% in size
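Readout is total intensity of Hoechst-stained nuclei, excited at 405 nm and collected at 500-530 nm. Compound treatment lasted 48 hr at 37 C in 5% CO2 before staining.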
HT1080 IDH1KD tx – toxicity to HT-1080 IDH1 knockdown cells (counter line); HT-1080 IDH1 knockdown viability, ATP luminescence, 48 h; Potency, µM (series often up to 46.1 µM), for inactives: at the top dose activity, negative = toxicity, usual class: cytotoxic; hit rate 2% among 360,000; AID 686971;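 also: 0% = DMSO wells and -100% = cell-free medium wells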
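% activity derives from luminescence (CellTiter-Glo), normalised to DMSO and no-cell wells. HT-1080-IDH1KD cells, 750/well, had 48 h compound exposure at 37 °C.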
MCF10A rereplic – induces DNA re-replication in MCF 10a normal breast cells. hit rate 2.9% among 350,000. AID 624296. MCF 10A DNA re-replication, Hoechst nuclear intensity, 48 h. Potency, µM (top dose mostly 46.1 µM), for inactives: at the top dose activity, positive = re-replication, usual class: activators; also: % of control where 0% means no effect; nearly all actives have a fitted effect of over 50% in size
KB-3-1 cytotox – kills parental KB-3-1 adenocarcinoma cells. KB-3-1 viability, CellTiter-Glo ATP luminescence, 72 h. Potency, µM (top dose mostly 46.1 µM), usual class: cytotoxic. hit rate 1.4% among 400,000. AID 1347075; also: % is scaled to controls: 0 for no effect and ±100 for the full control effect; nearly all actives have a fitted effect of over 60% in size
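KB-3-1 cells, DMEM (no phenol red) + 10% FBS; compound by pin transfer, 72 h, 37 °C. Readout: CellTiter-Glo luminescence after 10 min. Data normalized, curve-fitted.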
HT1080NT lethal – kills 2HG-producing HT-1080-NT fibrosarcoma cells. HT-1080-NT fibrosarcoma viability, CellTiter-Glo ATP luminescence, 48 h. Potency, µM (titrated, usually from 46.1 µM), inactives show top-dose activity, negative = less viability, most hits filed as cytotoxic. hit rate 1.6% among 360,000. AID 686970;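 also: NT is the 2HG producing partner of a matched IDH1 knockdown line; 0% = DMSO-treated cells and -100% = media-only wells without cells; nearly all actives have a fitted effect of over 55% in size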
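Compounds were tested in concentration-response format on HT-1080-NT cells for 48 hours at 37 degrees C. Cell viability came from CellTiter-Glo luminescence; curves were classified by r2, response magnitude and activity.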
KB-V1 cytotox – kills drug-selected multidrug resistant KB-V1 cells | KB-V1 MDR cells viability, CellTiter-Glo, 72 h | Potency, µM (series often up to 46.1 µM), hits mostly cytotoxic | hit rate 3.4% among 400,000; also: % is scaled to controls: 0 for no effect and ±100 for the full control effect; nearly all actives have a fitted effect of over 60% in size
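Cytotoxicity toward P-gp-expressing KB-V1 cells was determined as loss of CellTiter-Glo luminescence after 72 h at 37 degrees C. Compounds were tested in quantitative HTS format across a concentration range, with curves fitted to normalized data.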
Numbers without * were called inactive; i = inactive; ? = inconclusive; . = no result given; [ ] = another dose, or the depositor's remark. Calls follow the shape of the dose curve; as a rule, active = well fitted curve in the direction sought with a large enough effect; inconclusive = small, poorly fitted or top-dose-only effect, or another doubt; inactive = no such curve, though single readings can be large; an effect the other way counts as inactive or inconclusive. Potency is read from the fitted curve at half-maximal effect.

SMILES | SW480 rerep | HT1080 IDH1KD tx | MCF10A rereplic | KB-3-1 cytotox | HT1080NT lethal | KB-V1 cytotox
O=C(NCc1ccc2c(c1)CCN2C(=O)c1ccc(F)cc1)c1cc2ccccc2[nH]1 | . | . | . | i | . | i
Cc1cc(Nc2cccc(Cl)c2)nc2ccc(NC(=O)COc3ccc(Cl)cc3)cc12 | . | . | . | i | . | i
COC(=O)c1ccccc1NC(=O)c1ccc2nc(Cc3ccccc3)oc2c1 | . | . | . | i | . | i
CCc1nc(Sc2nc(C)cc(C)n2)c2oc3ccccc3c2n1 | ? | ? | ? | ? | ? | 16.4µM*
CC(C)(C)NC(=O)c1ccc2c(c1)N(CC(=O)N1CCCC1)C(=O)C(C)(C)O2 | 9.6% | -1.2% | ? | i | 2.5% | ?
Cc1cc(C)c2c(C)nn(-c3ccccc3)c2n1 | -2.1% | 8.0% | 4.3% | i | -1.0% | i
O=C(c1cccc(S(=O)(=O)NCc2ccccc2)c1)N1CCN(c2ccc(F)cc2)CC1 | 17.1% | -0.3% | 3.2% | . | -0.2% | .
O=C(O)[C@@H]1[C@@H]2C[C@H]3c4[nH]c5ccccc5c4CCN3C[C@@H]2CC[C@@H]1O | 2.4%[20.6 µM] | . | 1.1%[20.6 µM] | . | . | .
CC(C)Oc1ccc(CNC(=O)CN2C(=O)CCn3nc(-c4cn(C)c5ccccc45)cc32)cc1 | . | . | . | i | . | i
COc1ccc(C2C3=C(CCCC3=O)N(CC(=O)O)C3=C2C(=O)CCC3)cc1Cl | ? | -13.4% | 20.6µM* | i | 5.4% | ?
COc1cc(OC)c(NC(=O)Nc2sc3nc4n(c(=O)c3c2C)CCC(C)CC4)cc1Cl (centres undefined) | . | . | . | i | . | i
Cc1cccc(N2C(=O)CN(Cc3sccc3C)C2=S)c1 | 4.1% | -0.2% | -0.4% | ? | 0.8% | 23.1µM*
O=C(Nc1ccc(Cl)cn1)c1cccc(F)c1 | 10.3µM* | 8.2µM* | 13µM* | 6.51µM* | ? | 3.66µM*
CCOc1ccc(NC(=O)CSc2n[nH]c(N)n2)c([N+](=O)[O-])c1 | 12.2% | 18.4% | 2.6% | i | 6.3% | i
COc1ccc(CCNC(=O)COc2ccc(S(=O)(=O)NC(C)C)cc2Cl)cc1OC | -18.9% | 11.2µM* | ? | i | ? | i
CCc1ccc(NC(=O)CSc2nnc(-c3ccccc3)n2C)cc1 | . | . | . | ? | . | i
Cc1nc2sccn2c(=O)c1S(=O)(=O)NCc1ccc(F)cc1 | . | . | . | i | . | i
COc1cc2oc3ccc(C#Cc4ccc(N)cc4)cc3c(=O)c2cc1OC | 0.0% | -6.6% | 23.1µM* | i | -17.9% | i
C=C(/C=C/c1ccc(N(C)C)cc1)c1nc2ccccc2s1 | . | . | . | i | . | ?
COc1cc(OC)cc(C(=O)N/N=C\c2ccoc2)c1 | 5.8µM* | 5.8µM* | 23.1µM* | i | 3.66µM* | i
COc1ccc(S(=O)(=O)N(C)CC(=O)Nc2c(F)cccc2F)cc1 | 18.4µM* | -1.0% | 8.2µM* | i | 3.8% | ?
O=C(NCc1ccccc1)C1Cc2c(-c3cccc(F)c3)ccnc2O1 (centres undefined) | . | 1.16µM* | . | 4.61µM* | ? | 1.46µM*
Cc1cc(CSc2ccccc2)ccc1NC(=O)c1ccc(Cl)c([N+](=O)[O-])c1 | -6.2% | -13.2% | 18.4µM* | i | -8.1% | i
CC1=C(c2ccc(C)c(C)c2)S(=O)(=O)N=C1N1CCC(C(=O)NCCc2ccco2)CC1 | . | . | . | i | . | i
CC1(C)Cc2c(C#N)c(NCCN3CCOCC3)nc(-c3ccccc3)c2CO1 | 7.31µM* | 10.5% | 0.2% | i | -10.3% | i
SMILES | SW480 rerep | HT1080 IDH1KD tx | MCF10A rereplic | KB-3-1 cytotox | HT1080NT lethal | KB-V1 cytotox
O=C(/C=C/c1ccccc1)Nc1ccc(Br)cn1 | 5.8µM* | 5.17µM* | 2.06µM* | 5.17µM* | 6.51µM* | i
Cc1ccc(/C=C2\SC(=S)N(CCC(=O)N3CCOCC3)C2=O)cc1 | ? | 8.9% | -1.7% | 11.6µM* | 0.3% | ?
CCOC(=O)c1sc(NC(=O)CCc2ccccc2)nc1C | 5.8µM* | -5.8% | 19.9% | ? | -17.2% | i
CN(C)c1ccc(/C=C/c2cc(/C=C/c3ccc(N(C)C)cc3)c3ccccc3n2)cc1 | . | . | . | i | . | i
C#CCOc1c(Cl)cc(C2C3=C(CCCC3=O)N(CC(=O)O)C3=C2C(=O)CCC3)cc1OC | -100.6%[1.84 µM] | 2.4% | 20.6µM* | i | 3.7% | i
COc1ccc(-c2cc(C(F)(F)F)nc(S(C)(=O)=O)n2)cc1 | 11.0% | ? | ? | ? | 18.4µM* | ?
Cc1ccc(S(=O)(=O)N2CCCC2c2nc3ccccc3s2)cc1 (centres undefined) | 8.6% | -5.3% | 14.8% | i | 10.8% | 20.6µM*
NC(=O)c1cccc(-c2ccnc3c2CC(C(=O)NCc2ccco2)O3)c1 (centres undefined) | . | 4.11µM* | . | 6.51µM* | ? | i
CCOC(=O)C(C)(C)N(Cc1cccc(C)c1)S(=O)(=O)c1ccc(Cl)c([N+](=O)[O-])c1 | ? | ? | 5.17µM* | 20.6µM* | -10.5% | i
CCCN(CC(=O)Nc1cccc(Br)c1)CC(=O)Nc1ccc(F)c(F)c1F | 8.4% | ? | ? | ? | ? | ?
Cc1ccc(CNC(=O)c2cc(-c3ccc(Cl)cc3)on2)cc1 | . | . | . | i | . | i
CCn1c(SCC(=O)Nc2nc(-c3ccc(C)cc3)cs2)nnc1-c1ccccc1 | 1.8% | -22.7% | 14.4% | ? | -28.9% | 2.59µM*
COc1ccc(/C=N/Nc2nonc2N)cc1OC | -3.4% | 12.4% | -4.5% | ? | 9.6% | ?
O=C(CCc1ccccc1)N1CCCN(C(=O)CCc2ccccc2)CC1 | 59.7% | 8.6% | -13.0% | i | 13.5% | 20.6µM*
CCOc1ccc(S(=O)(=O)NCCC(=O)N2CC=C(c3ccccc3)CC2)cc1 | -22.3% | -4.2% | ? | 13µM* | -0.7%[9.24 µM] | ?
Cc1cnc(NC(=O)CC(C)c2ccccc2)s1 (centres undefined) | 5.8µM* | ? | 10.3µM* | 20.6µM* | ? | ?
CCOCCCNC(=O)C(c1ccc(C)cc1)N(Cc1ccc2c(c1)OCO2)C(=O)c1ccc(NC(C)=O)cc1 (centres undefined) | . | . | . | i | . | i
